Reference: PubChem BioAssay (EPA / NIEHS)
Active and inactive are the calls of the source. The calls were made as follows: active = hit-call score of the fitted dose curve at least 0.9, where 1 is the maximum; inactive = score below 0.9.

Each compound was assayed against Bile acid receptor (Homo sapiens) (UniProt Q96RI1) (assay: ATG_IR1_CIS: Attagene CIS-FACTORIAL HepG2 Assay for human Nuclear Receptor Subfamily 1 Group H Member 4 (NR1H4), IR1 submotif (AID 2282946)). Conditions: IR1 reporter transcription, actives raise or lower the signal.
Description: ATG_CIS is a cell-based, multiplexed-readout assay that uses HepG2, a human liver cell line, with measurements taken at 24 hours after chemical dosing in a 24-well plate.ATG_IR1_CIS is one of 52 assay component(s) measured or calculated from the ATG_CIS assay. It is designed to make measurements of mRNA induction, a form of inducible reporter, as detected with fluorescence intensity signals by Reverse transcription polymerase chain reaction (RT-PCR) and Capillary electrophoresis technology.Data from the assay component ATG_IR1_CIS was analyzed into 1 assay endpoint. This assay endpoint, ATG_IR1_CIS, was analyzed with bidirectional fitting relative to DMSO as the negative control and baseline of activity. Using a type of inducible reporter, measures of mRNA for gain or loss-of-signal activity can be used to understand the reporter gene at the transcription factor-level as they relate to the gene NR1H4. Furthermore, this assay endpoint can be referred to as a primary readout, because this assay has produced multiple assay endpoints where this one serves a reporter gene function. To generalize the intended target to other relatable targets, this assay endpoint is annotated to the nuclear receptor intended target family, where the subfamily is non-steroidal.
Human liver HepG2 cells are transiently transfected with multiple reporter transcription units (MRTUs) in 6-well plates using FuGene 6 reagent (Roche; 3 ml FuGene/1 mg DNA). The MRTU constructs are regulated by a cis-regulating element (promoter). […] A major difference between the CIS and TRANS system is that in CIS activities of endogenous TFs are measured, whereas the TRANS assay evaluates changes in activities of exogenous, chimeric NR-Gal4 proteins. […] At the end of 24 hour incubation, total RNA was isolated using TriZol reagent (Invitrogen). The isolated RNA is then reverse-transcribed using oligo(dT) primer and Mo-MLV reverse transcriptase (Invitrogen) with DNAse I (Ambion) treatment for 30 min. The one-tenth of the produced cDNA was amplified by PCR using Taq DNA polymerase (Invitrogen) and two reporter sequence-specific primers. The PCR products were fluorescently labeled by primer extension with 6-arboxyfluorescein (6-FAM) 5'-labeled reporter sequence-specific primer (2 min at 95 C, 20 s at 68 C and 10 min at 72 C) and these products were digested with 5U of HpaI (New England Biolabs) for 2h at 37 C. The fragments were purified using Qiaquick PCR columns (Qiagen), analyzed on an ABI 3130xL genetic analyzer (Applied Biosystems) with peak positions identified by using a set of X-rhodamine (ROX)-labeled MapMarker1000 molecular weight standards (BioVentures). The raw capillary electrophoresis data was processed using Attagraph software (Attagene).

Bile acid receptor (Homo sapiens), sequence (Q96RI1 whole entry, looked up): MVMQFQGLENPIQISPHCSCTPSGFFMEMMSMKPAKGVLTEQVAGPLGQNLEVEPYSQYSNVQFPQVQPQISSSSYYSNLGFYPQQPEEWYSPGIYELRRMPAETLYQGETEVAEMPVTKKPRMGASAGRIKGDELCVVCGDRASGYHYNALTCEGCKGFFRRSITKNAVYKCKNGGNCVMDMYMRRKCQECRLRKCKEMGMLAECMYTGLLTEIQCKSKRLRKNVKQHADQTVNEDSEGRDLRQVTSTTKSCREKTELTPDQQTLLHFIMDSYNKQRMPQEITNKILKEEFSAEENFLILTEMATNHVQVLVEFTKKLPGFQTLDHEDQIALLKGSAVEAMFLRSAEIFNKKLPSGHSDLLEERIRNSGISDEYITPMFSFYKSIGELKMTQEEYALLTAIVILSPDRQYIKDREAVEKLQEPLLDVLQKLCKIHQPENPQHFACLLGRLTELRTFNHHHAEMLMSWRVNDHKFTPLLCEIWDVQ

outcome, inactive:
CCOCCO, CCCCCCCCCCCCc1ccccc1, Cn1c(=O)cc(Oc2ccc(F)cc2F)c2cnc(NCC(C)(C)O)nc21, CC(C)(O)c1coc(S(=O)(=O)NC(=O)Nc2c3c(cc4c2CCC4)CCC3)c1, CCOCCOCCOCCO, COc1ccc(/C=C/S(=O)(=O)NC(=O)c2ccc(C)cc2Cl)cc1, CC(C)CCCCCCCOC(=O)CCCCC(=O)OCCCCCCCC(C)C, Cc1ccc(O)cc1, CCOC(=O)CC(CC(=O)OCC)(OC(C)=O)C(=O)OCC, CC[C@H](C)C(=O)O[C@H]1C[C@@H](C)C=C2C=C[C@H](C)[C@H](CC[C@@H]3C[C@@H](O)CC(=O)O3)[C@H]21, CCNc1ccccc1, O=C1CCCCCN1, COC(=O)c1c(Cl)c(Cl)c(C(=O)OC)c(Cl)c1Cl, Cc1[nH]cnc1C[C@H]1CCc2c(C)c3ccccc3n2C1=O, C1=CCCC=CCCC=CCC1, COc1cccc(-c2ccc(/C=C\CN3CCCCCC3)cc2Cl)c1, CC(C)=CCC/C(C)=C\CO, CCCCC(CC)COC(=O)c1ccc(C(=O)OCC(CC)CCCC)cc1 (centres undefined), Nc1cccc(N)c1, CC1(C)C(=O)N(Br)C(=O)N1Br, CN(C)c1ccc(Cc2ccc(N(C)C)cc2)cc1, CCCCC(CC)COC(=O)CCCCCCCCC(=O)OCC(CC)CCCC (centres undefined), CC(C)=CCC/C(C)=C/CO, COCCOc1cc2cc(C(=O)NC3CCN(C(C)C)CC3)n(CC(=O)Nc3ccc(Cl)cn3)c2cn1, Fc1ccccc1[C@@H](F)COC1CCC(Nc2ncnc3[nH]ncc23)CC1 (some centres undefined), COCCOCCOCCOC, C1N2CN3CN1CN(C2)C3, CC(O)CN(CCN(CC(C)O)CC(C)O)CC(C)O (centres undefined), Cc1ccc(C)c(O)c1, Cc1c(-c2cccnc2)c2ccccc2n1CCCCC(=O)O

AC50, active:
CCN(C(=O)c1cc(C)cc(OC[C@H](C)Nc2ccncc2)c1)C(C)C 42 µM, CCCCCCCCCCCCCCCO 41.3 µM, CCOc1cccc(-n2cc(C(=O)N3CCN(c4cc(C(=O)O)c5ccccc5c4)CC3)nc2-c2ccc(C)cc2)c1 24.8 µM, CC(C)c1cccc(C(C)C)c1N1C(=O)c2ccc(O)cc2C1=O 69.5 µM, CNS(=O)(=O)c1cc(C(=O)N2CCC(CCN3C4CCC3CC(n3c(C)nc5ccccc53)C4)(c3cccc(F)c3)CC2)c(Cl)cc1F (centres undefined) 3.85 µM, COc1ccc2sc(C(=O)Nc3nnn[nH]3)c(OC(C)C)c2c1 67.6 µM, CCOC(=O)c1ccc(C2CCC(NC[C@H](O)COc3ccc(O)c(NS(C)(=O)=O)c3)CC2)cc1 (some centres undefined) 53.2 µM, Oc1ccc2c(c1)-c1ccccc1C2 1.3 µM, CCc1cc(SCc2sc(-c3ccc(C(F)(F)F)cc3)nc2CN2CCN(c3ccc(OC)cc3)CC2)ccc1OCC(=O)O 3.93 µM
